This is part of a sample that, as a whole, favours compounds with a hit. Of some 83,000 tested, about 20% had one in any assay.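 Plates (96-well) were seeded with cells, treated with compound at one concentration, and incubated for 48 hours before percent growth was determined.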 Unmarked numbers belong to inactive results. Calls of active or inactive are those of the source. Rule for the calls: active = growth percent below 10; inactive = the rest.

In PubChem BioAssay (NCI) one finds growth data, which are given here for eight molecules.

Among the test systems are HCT-15 colon; HT29 colon; SNB-75 CNS; SNB-19 CNS; U251 CNS; PC-3 prostate; SK-MEL-5 melanoma; UACC-62 melanoma; LOX IMVI melanoma; SK-MEL-28 melanoma; SK-MEL-2 melanoma; EKVX NSCLC; SN12C renal; UO-31 renal; TK-10 renal; ACHN renal; CAKI-1 renal; A498 renal; CCRF-CEM leukemia; MOLT-4 leukemia.
Holding throughout (assay): NCI-60 one-dose screen, 48 h (100 = growth as untreated, 0 = no growth, -100 = all killed)
Holding throughout (settings): 10 µM

For `CC(C)C(=O)Nc1ccc(C(=O)NC(=S)Nc2ccc(C(=O)O)cc2)cc1`, the growth in the experiment on HCT-15 colon is 99.7%; in the experiment with HT29 colon it was 111%; in the experiment with SNB-75 CNS, 79.1%; in the experiment on SNB-19 CNS, 97.8%; in the experiment on U251 CNS, 104%; in the experiment with PC-3 prostate, 101%. The growth with SK-MEL-5 melanoma was 93.8%; with UACC-62 melanoma it was 91.5%; with LOX IMVI melanoma it was 101%; in the experiment with SK-MEL-28 melanoma it was 102%; in the experiment with SK-MEL-2 melanoma, 105%; with EKVX NSCLC, 96.6%. The growth in the experiment with SN12C renal is 96.3%; in the experiment on UO-31 renal it was 88.4%; with TK-10 renal it was 101%; in the experiment on ACHN renal it was 104%; in the experiment on CAKI-1 renal, 99.3%; in the experiment on A498 renal it was 122%. Further, in the experiment on CCRF-CEM leukemia, the growth was 107%.

On to `COC(=O)c1c(C(=O)OC)c2n(c1C)[C@@H]([C@@H](C)[C@H]1CC[C@H]3[C@@H]4CCC5=CC(=O)CC[C@]5(C)[C@H]4CC[C@]13C)SC2`, for which the growth in the experiment with HCT-15 colon was 22.2%; in the experiment with HT29 colon, 32.9%; in the experiment with SNB-75 CNS, 51.1%; in the experiment on SNB-19 CNS, 54.2%; in the experiment on U251 CNS, 38.9%; with PC-3 prostate, 8.05% (active). Also, the growth in the experiment on SK-MEL-5 melanoma is -87% (active); with UACC-62 melanoma it was 40.6%; in the experiment with LOX IMVI melanoma, 28.4%; with SK-MEL-28 melanoma it was 43.1%; with SK-MEL-2 melanoma, 40.2%; with EKVX NSCLC, 26.2%. The growth in the experiment with SN12C renal was 58%; with UO-31 renal, 30.1%; in the experiment on TK-10 renal, 57.9%; in the experiment on ACHN renal, 46%; with CAKI-1 renal it was -3.55% (active); in the experiment with A498 renal, 71.8%. The growth was 10.2% in the experiment on CCRF-CEM leukemia and 2.64% (active) in the experiment on MOLT-4 leukemia.

Turning to `COc1ccc(-c2cc(C(=O)N=Nc3c(O)[nH]c4ccc(Br)cc34)c3ccccc3n2)cc1`, the growth in the experiment with HCT-15 colon was -60.8% (active); with HT29 colon it was -1.14% (active); in the experiment with SNB-75 CNS, 108%; with SNB-19 CNS, -3.47% (active); with U251 CNS, -67.7% (active); in the experiment with PC-3 prostate, 23.1%. The growth in the experiment on SK-MEL-5 melanoma was 84.8%; in the experiment on UACC-62 melanoma, 32.6%; in the experiment with LOX IMVI melanoma it was -51.5% (active); in the experiment on SK-MEL-28 melanoma it was 65.9%; in the experiment on SK-MEL-2 melanoma it was 122%; in the experiment on EKVX NSCLC it was 44.4%. Further, the growth was 5.56% (active) in the experiment with SN12C renal; 43.2% in the experiment with UO-31 renal; 97.8% in the experiment with TK-10 renal; 24.5% with ACHN renal; 57.1% in the experiment with CAKI-1 renal; 143% in the experiment on A498 renal. In addition, the results for the growth with CCRF-CEM leukemia and in the experiment with MOLT-4 leukemia were 18.9% and 4.15% (active), respectively.

For `COc1cc(C2CC(c3ccccc3)=Nc3c(N)nc(N)nc3N2)ccc1Oc1nc(Nc2ccc(F)cc2)nc(N(C)C)n1` (centres undefined), the growth in the experiment on HCT-15 colon is 20.8%; in the experiment on HT29 colon, 24.7%; in the experiment with SNB-75 CNS, 61%; in the experiment on SNB-19 CNS, 62.2%; in the experiment on U251 CNS it was 56.3%; in the experiment with PC-3 prostate it was 40.7%. The growth is -97.8% (active) with SK-MEL-5 melanoma; 48.5% in the experiment with UACC-62 melanoma; 23.2% in the experiment with LOX IMVI melanoma; 67.8% in the experiment on SK-MEL-28 melanoma; 54.5% in the experiment on SK-MEL-2 melanoma; 50.2% with EKVX NSCLC. Also, the growth in the experiment with SN12C renal was 64.6%; in the experiment on UO-31 renal, 46.6%; in the experiment on TK-10 renal it was 82.6%; with ACHN renal it was 38.5%; in the experiment with CAKI-1 renal it was 39.3%; with A498 renal, 94.4%. The growth with CCRF-CEM leukemia was 25.4%; with MOLT-4 leukemia, 1.45% (active).

On to `Cc1ccc(/C=C/C(=O)c2ccc(NC(=O)CSc3nnc(-c4c[nH]c5ccccc45)n3-c3ccccc3)cc2)c(C)c1`, for which the growth in the experiment on HCT-15 colon is 51.4%; in the experiment with HT29 colon, 65.5%; in the experiment with SNB-75 CNS, 92.6%; in the experiment with SNB-19 CNS it was 72.2%; in the experiment on U251 CNS, 13.1%; with PC-3 prostate, 48.6%. Also, the growth in the experiment with SK-MEL-5 melanoma was 88.3%; in the experiment with UACC-62 melanoma, 72.8%; in the experiment with LOX IMVI melanoma, 13.3%; in the experiment on SK-MEL-28 melanoma, 80.9%; with SK-MEL-2 melanoma, 87.7%; in the experiment with EKVX NSCLC, 63.7%. The growth with SN12C renal is 27.1%; in the experiment on UO-31 renal, 65.9%; in the experiment on TK-10 renal, 73.4%; in the experiment with ACHN renal, 59.5%; in the experiment on CAKI-1 renal, 66.9%; with A498 renal, 106%. Besides, the growth in the experiment with CCRF-CEM leukemia is 83.1%; with MOLT-4 leukemia, 43.6%.

Regarding `CSc1nc(-c2cccc(C)c2)c2cc(-c3ccccc3)n(C)c2n1`, the growth in the experiment on HCT-15 colon is 15.3%; with HT29 colon it was 9.09% (active); in the experiment with SNB-75 CNS, -2% (active); in the experiment with SNB-19 CNS, 30.2%; with U251 CNS, 17.4%; with PC-3 prostate, 21.7%. The growth with SK-MEL-5 melanoma is -44.7% (active); with UACC-62 melanoma, 11.1%; in the experiment on LOX IMVI melanoma, 21.4%; in the experiment on SK-MEL-28 melanoma it was 34.7%; in the experiment with SK-MEL-2 melanoma, 12.2%; with EKVX NSCLC it was 18.4%. For the same molecule, the growth is 20% in the experiment with SN12C renal; 29.8% with UO-31 renal; 58.1% in the experiment with TK-10 renal; 32.4% in the experiment on ACHN renal; 26.2% in the experiment with CAKI-1 renal; 65.5% in the experiment with A498 renal. Moreover, the growth in the experiment on CCRF-CEM leukemia is 17.5%; in the experiment on MOLT-4 leukemia, 16.8%.

Consider `COc1ccc(-c2ccc(/C=N/NC(=O)c3[nH]c4ccc(Br)cc4c3-c3ccccc3)s2)cc1`, for which the growth in the experiment on HCT-15 colon is 68.4%; in the experiment with HT29 colon, 84.5%; in the experiment with SNB-75 CNS, 88.1%; in the experiment on SNB-19 CNS it was 73.8%; in the experiment with U251 CNS, 35.9%; in the experiment with PC-3 prostate, 91.7%. Further, the growth in the experiment with SK-MEL-5 melanoma is 106%; with UACC-62 melanoma, 45.9%; with LOX IMVI melanoma, 75.5%; with SK-MEL-28 melanoma it was 105%; with SK-MEL-2 melanoma it was 106%; with EKVX NSCLC, 110%. The growth with SN12C renal was 74.9%; in the experiment with UO-31 renal it was 86.4%; in the experiment with TK-10 renal, 127%; in the experiment with ACHN renal, 106%; in the experiment with CAKI-1 renal it was 94.8%; in the experiment with A498 renal, 131%. Besides, the values for the growth in the experiment with CCRF-CEM leukemia and in the experiment with MOLT-4 leukemia were 88% and 87.6%, respectively.

`CCN1CCN(Cc2ccc(NC(=O)c3cccc(-n4cc(-c5ccc(NC(C)=O)nc5)nn4)c3)cc2C(F)(F)F)CC1`: the growth with HCT-15 colon was 83.9%; in the experiment on HT29 colon, 61.7%; with SNB-75 CNS, 104%; with SNB-19 CNS it was 122%; with U251 CNS it was 86.6%; in the experiment with PC-3 prostate, 112%. The growth in the experiment on SK-MEL-5 melanoma was 87.3%; in the experiment on UACC-62 melanoma, 82.4%; with LOX IMVI melanoma it was 72.4%; in the experiment with SK-MEL-28 melanoma it was 53.3%; in the experiment on SK-MEL-2 melanoma, 106%; with EKVX NSCLC, 105%. For the same molecule, the growth is 95.9% in the experiment on SN12C renal; 107% with UO-31 renal; 149% with TK-10 renal; 109% in the experiment with ACHN renal; 88.9% in the experiment on CAKI-1 renal; 213% in the experiment on A498 renal. Also, the growth in the experiment on CCRF-CEM leukemia was 39.2%; in the experiment on MOLT-4 leukemia, 80.3%.
